Measurements from the OligoGym collection.

biological target: CHID1; assay: pooled miR-30 sensor sort-seq; sequence = guide strand; settings: shRNA
Also: reference of the scale not given here.

| Sequence | sensor-assay potency score (higher = more potent) |
| --- | --- |
| AAACTGACTCTTCTCCAGCAGC | -0.926 |
| TTCAGTGTCTGGATGTACCTGG | 0.597 |
| TTCGCCACTTGGACTTCGGGTC | -0.182 |
| TGAAAACTGACTCTTCTCCAGC | -0.645 |
| TATCTCATCCTCACTGTCTAAG | -0.858 |
| ATGCGCTGTAGAGTAGTCGTAG | -0.323 |
| TTTGAGGTCCGTCACCACCAAA | -1.77 |
| TTTGCCGAGCAGTAGCTGCGAT | -0.629 |
| TAGTCGTAGGTCATGAGGCTGA | -0.661 |
| TCACTGTCTAAGACGTTCCGGA | -0.147 |
| TGTAGAGTAGTCGTAGGTCATG | -1.27 |
| TAGTCCATACCATAGAAGTTGA | -1.13 |

biological target: CHMP2A; assay: as above; settings: shRNA

| Sequence | sensor-assay potency score (higher = more potent) |
| --- | --- |
| AAGTCTTTTGCCATGATGCGAA | -0.973 |
| TTGTTGGACTTGAGTGTCTGGA | -0.834 |
| AAACTTGCGCACATAGCGCCGG | -0.531 |
| TGCAATGATTTTCTTCTCCTGG | -0.535 |
| TTGAGTGTCTGGATCTTGAGGG | 0.547 |
| TTCATGGCTTGTGCCATCGAGT | -1.33 |
| TTCATCTTCCTCATCACCCATG | -0.68 |
| AACTTGCGCACATAGCGCCGGG | -1.16 |
| TCTAGTTTCTGTCGCTCGCGGT | -0.825 |
| TTCAGCTGTCTGTTCATGGTGC | 0.372 |
| ATCATTCATCATCTCCTCCTTC | -0.0683 |
| TTTCTGTCGCTCGCGGTCCAGC | -1.66 |

biological target: CHRM2; assay: as above; settings: shRNA

| Sequence | sensor-assay potency score (higher = more potent) |
| --- | --- |
| TTGGCTTCACTATCCTTCCTTG | -0.217 |
| TTTCATCTCCATTCTGACCTGA | 0.602 |
| TTCATCTCCATTCTGACCTGAA | 0.399 |
| TTAGTCATCTTCACAATCTTGC | 0.87 |
| TTTGTGGTCCGCTTGACTGGGT | -0.403 |
| TTCTTTATCCTGCTCTTGCTGG | -0.363 |
| TATTAGAGGCAACAGCACTGAC | -0.688 |
| TTTTGTGGTCCGCTTGACTGGG | 0.0688 |
| TTAGAGTTCTCATCTTTGGAAT | -1.06 |
| TATAAGGACTTGTAAGAGCCAG | -0.37 |
| TTAAAGGTCTTCTTGAAGGTGG | 0.265 |
| TACATGAGTCACTTTTTGGGGT | -0.152 |
| TCATCTTCACAATCTTGCGGGC | -0.203 |
| TTTAATGGAAACCATGACTAGG | -0.722 |
